Laboratory results reported in PubChem BioAssay (NCATS).
Results filed as inconclusive are left out. A call without a number means that no potency is given here. The source holds several records for some structures; these can differ, active in one and inactive in another. Active and inactive are the calls of the source. The call rests on the fitted dose curve; in most records, active means well fitted curve in the direction sought with a large enough effect; inconclusive means small, poorly fitted or top-dose-only effect, or another doubt; inactive means no such curve, though single readings can be large; an effect the other way counts as inactive or inconclusive.

Tests used:
[1] = molecular target: ATP-dependent 6-phosphofructokinase (Trypanosoma brucei brucei) (UniProt O15648); test: qHTS Assay to Find Inhibitors of T. brucei phosphofructokinase: hit validation (AID 492961);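 further: luminescence reports ADP formed as PFK phosphorylates fructose-6-phosphate with ATP; series mostly up to about 51 µM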
Summary of the method: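 Inhibition of parasite PFK is measured as reduced ADP formation, quantified via luciferase after ATP depletion. Assay used 0.1 mM ATP, 0.5 mM F6P, 1.25 nM enzyme, 45 min incubation.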

[2] = molecular target: Flap endonuclease 1 (Homo sapiens) (UniProt P39748); test: qHTS Validation Assay for the Inhibitors of Human Flap endonuclease 1 (FEN1) (AID 488816)
Summary of the method: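 Enzyme reagent 10 nM; cpds pinned; 15 min RT preinc.; substrate 50 nM final; reads t=0 and 15 min; no-enzyme buffer wells as neg. control; normalized data, 4-parameter Hill fit.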

[3] = molecular target: M-phase phosphoprotein 8 (Homo sapiens) (UniProt Q99549); test: qHTS Validation Assay for Inhibitors for MPP8 Chromodomain Interactions with Methylated Histone Tails (AID 488949); further: nearly all actives have a fitted effect of over 55% in size; further: potency means the concentration at half of the fitted maximal effect
Summary of the method: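 MPP8 (50 nM) was pre-bound to 50 nM biotinylated H3(1-18)K9me3 peptide in PBS pH 7.4 with 0.01% Tween-20. Compounds were then added for 30 min at room temperature, and complex disruption was read by AlphaScreen with streptavidin donor and nickel-chelate acceptor beads.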

[4] = molecular target: Chromobox protein homolog 1 (Homo sapiens) (UniProt P83916); test: qHTS Validation Assay for Inhibitors of HP1-beta Chromodomain Interactions with Methylated Histone Tails (AID 488953); further: nearly all actives have a fitted effect of over 50% in size; further: potency means the concentration at half of the fitted maximal effect
Summary of the method: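 AlphaScreen proximity readout: streptavidin donor and Ni-chelate acceptor beads, 10 ug/mL final, 30 min dark, RT. Complex of 50 nM HP1-beta and 50 nM b-H3(1-18)K9me3 formed 30 min, then compound-treated 30 min; PBS pH 7.4/0.01% Tween-20.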

[5] = molecular target: Methanococcus maripaludis chaperonin (MmCpn) (UniProt Q6LX38); test: High-Throughput Screening for Modulators of Cytosolic Chaperonin Activity: MmCpn Primary Screen (AID 488978);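 further: 50 nM MmCpn enzyme hydrolysing 30 µM ATP at 37 °C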
Summary of the method: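 MmCpn at 50 nM final was preincubated 5 min at RT with compound. ATP was then added at 30 uM final for 10 min at 37 C. ADP formed was detected by Transcreener HTRF (665/590 nm).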

[6] = molecular target: D(1A) dopamine receptor (Homo sapiens) (UniProt P21728); test: HTS Assay for Allosteric Agonists of the Human D1 Dopamine Receptor: Primary Screen for Agonists (AID 488981)
Summary of the method: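 Tetracycline-induced HEK293 Trex D1 cells with forced coupling to calcium, loaded with no-wash calcium dye; kinetic fluorescence read 180 s after compound addition for agonism, then a further 180 s after an EC20 dopamine challenge for potentiation.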

[7] = molecular target: D(1A) dopamine receptor (Homo sapiens) (UniProt P21728); test: HTS Assay for Allosteric Agonists of the Human D1 Dopamine Receptor: Primary Screen for Antagonists (AID 488983);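 further: calcium flux response to an EC80 dopamine challenge measured with no-wash dye; nearly all actives have a fitted effect of over 65% in size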; further: potency means the concentration at half of the fitted maximal effect
Summary of the method: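 Calcium flux readout, no-wash dye, inducible HEK293 T-REx D1 line (force-coupled). Compound added after 10 s baseline, 180 s kinetic read; then dopamine at EC80, further 180 s read.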

[8] = Validation screen for small molecules that induce genotoxicity in human embryonic kidney (HEK293T) cells expressing luciferase-tagged ELG1 (AID 493106)
Summary of the method: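 qHTS format; 2,000 HEK293T ELG1-luc cells/well; 23 nL compound via pin tool; 16 hr, 37 °C/5% CO2; ONE-Glo, 30 min RT; luminescence read.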

[9] = molecular target: ATPase family AAA domain-containing protein 5 (Homo sapiens) (UniProt Q96QE3); test: Validation screen for small molecules that inhibit ELG1-dependent DNA repair in human embryonic kidney (HEK293T) cells expressing luciferase-tagged ELG1 (AID 493107); further: nearly all actives have a fitted effect of over 70% in size; further: potency means the concentration at half of the fitted maximal effect
Summary of the method: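 ELG1-luciferase HEK293T reporter; 5-fluorouridine + compound/DMSO, 16 hr, 37 °C, 5% CO2; ONE-Glo 30 min RT; luminescence read, qHTS format.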

[10] = molecular target: Transient receptor potential cation channel subfamily V member 1 (Homo sapiens) (UniProt Q8NER1); test: HTS Assay for Compounds that Act as Enhancers of the Vanilloid Receptor 1 (AID 488979)
Summary of the method: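 TRPV1 cells loaded with Fluo-8 calcium dye; compound added and Ca2+ signal (ex 480/em 520 nm) followed 3 min, then capsaicin at EC20 added and read 2 more min to detect enhancement.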

ATP-dependent 6-phosphofructokinase (Trypanosoma brucei brucei), sequence (O15648 whole entry, looked up): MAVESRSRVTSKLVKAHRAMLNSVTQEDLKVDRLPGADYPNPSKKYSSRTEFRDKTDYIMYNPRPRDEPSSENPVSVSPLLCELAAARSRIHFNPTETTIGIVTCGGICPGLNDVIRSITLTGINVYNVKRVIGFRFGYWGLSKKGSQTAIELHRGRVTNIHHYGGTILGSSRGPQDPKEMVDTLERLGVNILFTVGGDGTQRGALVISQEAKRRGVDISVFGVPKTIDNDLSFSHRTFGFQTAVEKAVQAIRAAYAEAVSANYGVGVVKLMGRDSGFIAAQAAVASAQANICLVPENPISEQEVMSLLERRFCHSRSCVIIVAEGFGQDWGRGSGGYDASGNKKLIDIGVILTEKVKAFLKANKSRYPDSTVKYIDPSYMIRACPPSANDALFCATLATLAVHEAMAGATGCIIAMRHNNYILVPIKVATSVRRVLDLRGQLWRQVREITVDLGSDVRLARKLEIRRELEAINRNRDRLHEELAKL
Transient receptor potential cation channel subfamily V member 1 (Homo sapiens), sequence (Q8NER1 whole entry, looked up): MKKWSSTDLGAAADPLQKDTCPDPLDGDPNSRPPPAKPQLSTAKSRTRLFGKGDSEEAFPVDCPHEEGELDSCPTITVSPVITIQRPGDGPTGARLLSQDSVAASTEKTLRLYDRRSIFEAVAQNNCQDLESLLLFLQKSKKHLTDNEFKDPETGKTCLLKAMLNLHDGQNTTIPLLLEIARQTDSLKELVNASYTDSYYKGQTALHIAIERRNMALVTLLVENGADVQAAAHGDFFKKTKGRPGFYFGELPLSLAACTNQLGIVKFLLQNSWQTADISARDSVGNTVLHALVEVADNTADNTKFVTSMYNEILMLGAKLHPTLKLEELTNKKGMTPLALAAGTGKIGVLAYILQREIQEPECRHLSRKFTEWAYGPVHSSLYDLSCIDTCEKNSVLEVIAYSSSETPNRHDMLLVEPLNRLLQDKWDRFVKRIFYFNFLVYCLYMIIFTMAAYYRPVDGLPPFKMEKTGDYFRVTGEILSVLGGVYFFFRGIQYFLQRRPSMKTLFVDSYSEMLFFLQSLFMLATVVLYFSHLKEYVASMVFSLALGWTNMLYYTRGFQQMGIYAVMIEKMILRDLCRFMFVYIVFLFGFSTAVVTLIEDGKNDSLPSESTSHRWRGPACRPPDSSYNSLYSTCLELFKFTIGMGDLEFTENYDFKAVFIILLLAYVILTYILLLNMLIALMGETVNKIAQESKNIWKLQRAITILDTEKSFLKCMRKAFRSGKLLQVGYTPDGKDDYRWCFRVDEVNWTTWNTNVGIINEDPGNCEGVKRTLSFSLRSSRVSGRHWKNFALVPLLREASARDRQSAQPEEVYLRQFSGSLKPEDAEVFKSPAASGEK
M-phase phosphoprotein 8 (Homo sapiens), sequence (Q99549 whole entry, looked up): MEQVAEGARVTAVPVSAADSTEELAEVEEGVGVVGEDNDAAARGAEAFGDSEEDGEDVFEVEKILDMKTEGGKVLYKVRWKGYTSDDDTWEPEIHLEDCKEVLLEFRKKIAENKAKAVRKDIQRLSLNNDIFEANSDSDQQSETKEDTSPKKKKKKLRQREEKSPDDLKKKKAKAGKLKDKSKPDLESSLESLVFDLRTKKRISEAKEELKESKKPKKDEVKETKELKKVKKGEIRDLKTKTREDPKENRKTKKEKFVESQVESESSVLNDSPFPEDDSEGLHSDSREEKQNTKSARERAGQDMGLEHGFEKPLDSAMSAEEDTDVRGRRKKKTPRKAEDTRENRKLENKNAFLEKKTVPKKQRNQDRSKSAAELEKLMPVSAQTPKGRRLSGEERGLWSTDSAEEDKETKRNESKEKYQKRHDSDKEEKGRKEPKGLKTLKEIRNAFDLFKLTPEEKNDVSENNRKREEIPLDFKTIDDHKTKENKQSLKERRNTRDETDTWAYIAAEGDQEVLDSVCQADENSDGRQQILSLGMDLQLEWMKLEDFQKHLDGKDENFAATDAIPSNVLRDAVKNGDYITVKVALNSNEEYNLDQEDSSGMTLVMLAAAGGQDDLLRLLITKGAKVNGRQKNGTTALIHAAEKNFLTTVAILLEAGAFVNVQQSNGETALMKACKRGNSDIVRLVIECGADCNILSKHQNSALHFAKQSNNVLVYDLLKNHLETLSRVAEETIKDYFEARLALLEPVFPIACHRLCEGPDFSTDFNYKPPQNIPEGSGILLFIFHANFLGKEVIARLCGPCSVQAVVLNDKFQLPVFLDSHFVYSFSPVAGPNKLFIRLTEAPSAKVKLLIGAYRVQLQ
Methanococcus maripaludis chaperonin (MmCpn), sequence (Q6LX38 1-543): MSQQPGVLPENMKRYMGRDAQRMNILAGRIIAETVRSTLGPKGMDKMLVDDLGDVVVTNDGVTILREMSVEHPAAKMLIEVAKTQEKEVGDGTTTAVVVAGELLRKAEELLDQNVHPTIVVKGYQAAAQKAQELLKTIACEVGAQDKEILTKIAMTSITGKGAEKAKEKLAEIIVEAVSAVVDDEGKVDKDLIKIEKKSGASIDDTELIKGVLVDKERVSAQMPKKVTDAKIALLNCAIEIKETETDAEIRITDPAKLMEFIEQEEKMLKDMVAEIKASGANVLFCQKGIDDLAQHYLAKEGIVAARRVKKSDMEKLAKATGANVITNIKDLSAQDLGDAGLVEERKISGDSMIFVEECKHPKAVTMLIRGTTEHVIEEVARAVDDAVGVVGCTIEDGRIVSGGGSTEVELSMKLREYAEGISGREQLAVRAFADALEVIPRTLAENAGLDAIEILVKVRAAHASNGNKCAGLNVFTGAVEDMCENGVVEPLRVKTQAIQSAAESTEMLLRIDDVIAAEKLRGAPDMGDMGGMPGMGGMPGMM
Chromobox protein homolog 1 (Homo sapiens), sequence (P83916 whole entry, looked up): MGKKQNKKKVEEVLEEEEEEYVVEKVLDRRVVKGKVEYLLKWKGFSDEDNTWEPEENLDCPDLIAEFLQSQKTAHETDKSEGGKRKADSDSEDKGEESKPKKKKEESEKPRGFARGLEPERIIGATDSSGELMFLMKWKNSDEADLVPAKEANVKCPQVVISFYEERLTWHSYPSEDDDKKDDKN
ATPase family AAA domain-containing protein 5 (Homo sapiens), sequence (Q96QE3 whole entry, looked up, the tested form may be a part): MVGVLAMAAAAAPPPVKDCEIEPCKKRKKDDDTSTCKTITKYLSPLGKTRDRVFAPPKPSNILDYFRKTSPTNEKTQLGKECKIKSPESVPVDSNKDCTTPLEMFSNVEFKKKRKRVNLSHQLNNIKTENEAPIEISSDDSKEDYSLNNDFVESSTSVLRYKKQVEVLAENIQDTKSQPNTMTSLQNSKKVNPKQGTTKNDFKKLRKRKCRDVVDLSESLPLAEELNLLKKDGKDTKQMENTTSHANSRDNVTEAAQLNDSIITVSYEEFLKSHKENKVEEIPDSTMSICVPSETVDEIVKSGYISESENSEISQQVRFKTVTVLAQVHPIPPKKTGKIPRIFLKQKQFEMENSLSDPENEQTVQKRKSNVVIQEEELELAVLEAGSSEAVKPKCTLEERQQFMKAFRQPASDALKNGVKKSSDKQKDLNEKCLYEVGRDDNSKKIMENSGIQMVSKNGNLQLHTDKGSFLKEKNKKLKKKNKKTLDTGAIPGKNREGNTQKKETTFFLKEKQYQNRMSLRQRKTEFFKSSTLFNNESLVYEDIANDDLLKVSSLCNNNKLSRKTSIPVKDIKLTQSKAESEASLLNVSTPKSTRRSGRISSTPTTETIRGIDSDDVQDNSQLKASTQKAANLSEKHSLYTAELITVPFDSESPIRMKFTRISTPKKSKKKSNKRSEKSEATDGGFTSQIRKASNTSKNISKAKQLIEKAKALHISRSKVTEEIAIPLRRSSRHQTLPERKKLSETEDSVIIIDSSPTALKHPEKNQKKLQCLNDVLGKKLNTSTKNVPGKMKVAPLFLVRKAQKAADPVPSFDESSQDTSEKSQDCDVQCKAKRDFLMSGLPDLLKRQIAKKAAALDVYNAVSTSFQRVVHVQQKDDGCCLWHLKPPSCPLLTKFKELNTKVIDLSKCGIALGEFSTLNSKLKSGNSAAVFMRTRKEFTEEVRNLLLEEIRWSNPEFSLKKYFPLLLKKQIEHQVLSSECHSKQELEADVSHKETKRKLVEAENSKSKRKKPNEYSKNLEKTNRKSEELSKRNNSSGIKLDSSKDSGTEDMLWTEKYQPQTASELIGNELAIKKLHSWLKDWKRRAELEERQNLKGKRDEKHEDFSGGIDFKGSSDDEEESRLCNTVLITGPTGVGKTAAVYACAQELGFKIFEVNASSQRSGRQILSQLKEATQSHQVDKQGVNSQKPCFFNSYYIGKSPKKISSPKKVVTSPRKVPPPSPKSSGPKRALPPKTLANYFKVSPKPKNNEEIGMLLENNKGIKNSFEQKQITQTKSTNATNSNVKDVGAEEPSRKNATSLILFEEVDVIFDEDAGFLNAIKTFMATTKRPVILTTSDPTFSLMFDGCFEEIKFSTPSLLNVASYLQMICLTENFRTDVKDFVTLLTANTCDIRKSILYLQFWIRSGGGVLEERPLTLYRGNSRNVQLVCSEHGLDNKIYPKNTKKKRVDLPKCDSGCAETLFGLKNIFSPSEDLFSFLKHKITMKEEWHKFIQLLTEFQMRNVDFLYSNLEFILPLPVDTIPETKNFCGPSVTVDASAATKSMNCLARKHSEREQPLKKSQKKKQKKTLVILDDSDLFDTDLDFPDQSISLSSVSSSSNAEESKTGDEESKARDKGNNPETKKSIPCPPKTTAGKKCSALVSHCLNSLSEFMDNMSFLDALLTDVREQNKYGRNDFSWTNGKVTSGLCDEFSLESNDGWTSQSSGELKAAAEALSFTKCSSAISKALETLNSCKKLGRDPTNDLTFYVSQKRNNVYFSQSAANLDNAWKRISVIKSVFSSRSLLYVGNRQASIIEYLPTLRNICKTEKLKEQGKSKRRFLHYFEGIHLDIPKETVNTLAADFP

| SMILES | outcome [1] | outcome [2] | Potency [3] | Potency [4] | outcome [5] | outcome [6] | Potency [7] | outcome [8] | Potency [9] | outcome [10] |
| --- | --- | --- | --- | --- | --- | --- | --- | --- | --- | --- |
| CCCCCCCCCCCCCCCC[n+]1ccccc1 | inactive |  |  |  |  |  |  |  |  |  |
| COC(=O)C1=CO[C@@H](O)[C@@H]2C(CO)=CC[C@H]12 |  | inactive | inactive | inactive | inactive | inactive | inactive | inactive | inactive |  |
| O=S(=O)(O)c1ccc2nc(-c3ccccc3)[nH]c2c1 | inactive |  |  |  |  |  |  |  |  |  |
| O=C1NC(c2cccc([N+](=O)[O-])c2)=CCN1c1ccccc1O |  | inactive | inactive | inactive | inactive | inactive | inactive | inactive | inactive | inactive |
| CCN(CC)CCNC(=O)c1ccc(NS(C)(=O)=O)cc1 |  | inactive | inactive | inactive | inactive | inactive | inactive | inactive | inactive |  |
| Cn1cnc2c(NCc3ccccc3)nc(NCCO)nc21 |  | inactive | inactive | inactive | inactive | inactive | inactive | inactive | inactive | inactive |
| O=C(Nc1ccc(Cl)cc1)Nc1ccc(Cl)c(Cl)c1 | inactive |  |  |  |  |  |  |  |  |  |
| Brc1ccc([C@H]2CN3CCSC3=N2)cc1 |  | inactive | inactive |  | inactive | inactive | inactive | inactive | inactive | inactive |
| NC(N)=NCCCCN=C(N)N |  | inactive | inactive | inactive | inactive | inactive | inactive | inactive | inactive | inactive |
| O=C1NC(=O)/C(=C/c2ccc3c(c2)OC(F)(F)O3)S1 |  | inactive | inactive |  | inactive | inactive | inactive |  |  |  |
| O=[N+]([O-])c1ccc(O)c2ncccc12 | inactive |  |  |  |  |  |  |  |  |  |
| CCCCCCCCCCCCCC[N+](C)(C)C | inactive |  |  |  |  |  |  |  |  |  |
| Nc1ncnc2nc[nH]c12 | inactive |  |  |  |  |  |  |  |  |  |
| CC(C)N(CCC(=O)c1ccc2ccccc2c1)Cc1ccccc1 |  | inactive | 28.2 µM (active) and inactive | 44.7 µM (active) | inactive | inactive |  | inactive |  |  |
| COc1cccc2c1[C@@H]1CN(CCCCn3c(=O)[nH]c4c(sc5ncc(-c6ccccc6)nc54)c3=O)C[C@@H]1CO2 |  | inactive | 20 µM (active) | 22.4 µM (active) | inactive | inactive | inactive | inactive | 23.1 µM (active) | inactive |
| O=[N+]([O-])c1ccc(-c2nc(-c3ccc(F)cc3)c(-c3ccncc3)[nH]2)cc1 |  | inactive | 22.4 µM (active) and inactive | 31.6 µM (active) | inactive | inactive | inactive | inactive |  | inactive |
| Cc1nn(-c2ccccc2)c(C)c1/C=N/N1CCN(Cc2ccccc2)CC1 |  | inactive |  | 39.8 µM (active) | inactive | inactive | inactive | inactive |  |  |
| Clc1ccc2c(c1)N=C(N1CCNCC1)c1ccccc1N2 |  | inactive | inactive | inactive | inactive |  | 0.562 µM (active) | inactive | inactive |  |
| C[C@]12CCC(=O)C=C1CC[C@@H]1[C@@H]2[C@@H](O)C[C@@]2(C)[C@H]1CC[C@]2(O)C(=O)COC(=O)CCC(=O)O |  |  | inactive |  |  |  |  |  |  | inactive |
| Nc1c2ccccc2nc2ccccc12 | inactive |  |  |  |  |  |  |  |  |  |
| CN1CCC(Nc2ncc3ncnc(Nc4ccc(F)c(Cl)c4)c3n2)CC1 | inactive |  |  |  |  |  |  |  |  |  |
| CN(C)c1cc2c(Nc3ccc4c(cnn4Cc4ccccc4)c3)ncnc2cn1 |  |  | inactive |  | inactive | inactive | inactive | inactive |  | inactive |
| COc1ccccc1N1CCN(CCN2C(=O)CC3(CCCC3)CC2=O)CC1 |  | inactive | inactive | inactive | inactive | inactive | inactive | inactive | inactive | inactive |
| Nc1ccc2cc3ccc(N)cc3nc2c1 | inactive |  |  |  |  |  |  |  |  |  |
| Nc1ncnc2n[nH]c(Nc3ccc(F)cc3)c12 |  | inactive | inactive | inactive | inactive | inactive | inactive | inactive |  |  |
| N[C@@H](Cn1ccc(=O)c(O)c1)C(=O)O |  | inactive | inactive | inactive | inactive | inactive | inactive | inactive | inactive |  |
| C[N+](C)(C)CCO |  | inactive | inactive | inactive | inactive | inactive | inactive | inactive | inactive | inactive |
| CC(NCCC(c1ccccc1)c1ccccc1)c1ccccc1 (stereo not drawn) | inactive |  |  |  |  |  |  |  |  |  |
